Source: PubChem BioAssay
JMJD2A Tudor inh: inhibitors of human JMJD2A Tudor domain | AlphaScreen JMJD2A-Tudor / H3K4me3 peptide binding | Potency, µM (series often up to 114 µM), without a hit: top-dose activity change, negative = inhibition, usual class: inhibitors | actives 4.4% (n = 390,000); also: % is scaled to controls: 0 for no effect and ±100 for the full control effect; nearly all actives have a fitted effect of over 50% in size
Sfp PPTase inh: Sfp phosphopantetheinyl transferase inhibition | AID 1490 | Q9F4F7 | actives 3.5% (n = 310,000) | Potency, µM, for the others: largest response in the series, negative = inhibition, most hits filed as inhibitors | Biochemical Sfp PPTase activity, qHTS;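 also: the enzyme is Sfp with the accession as filed and its product quenches rhodamine fluorescence; 0% = enzyme reaction without inhibitor and -100% = no enzyme wells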
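Fluorescence-quenching assay with 15 nM Sfp, 5 uM rhodamine-CoA and 12.5 uM BHQ-2-labelled ybbR peptide in pH 7.6 Hepes/MgCl2 buffer. Enzyme was pre-incubated with compound for 15 min at room temperature. Rate was taken from the 30-min fluorescence change (525/598 nm).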
BAZ2B inh: blocks human BAZ2B; actives 4.4% (n = 360,000); Potency, µM (doses to about 114 µM), inactives show at the top dose activity change, negative = inhibition, most hits filed as inhibitors; Q9UIF8; AlphaScreen BAZ2B-H3K14Ac peptide displacement; also: % is scaled to controls: 0 for no effect and ±100 for the full control effect; nearly all actives have a fitted effect of over 60% in size
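Inhibition is scored as reduced AlphaScreen emission. The BAZ2B/b-H3(5-23)K14Ac complex (50 nM each) in PBS pH 7.4, 0.01% Tween-20 meets compound (up to 110 uM) for 30 min at RT before bead addition.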
G9a inh: inhibitors of human histone lysine methyltransferase G9a. Q96KQ7. G9a H3K9 monomethylation, AlphaScreen, 2 h. Potency, µM (titrated, usually from 102 µM), inactives show at the highest dose activity, negative = inhibition, hits mostly inhibitors. actives 8.8% (n = 350,000). AID 504332; also: % is scaled to controls: 0 for no effect and ±100 for the full control effect; nearly all actives have a fitted effect of over 75% in size
Target sequence (Q96KQ7 913-1193 limits assumed): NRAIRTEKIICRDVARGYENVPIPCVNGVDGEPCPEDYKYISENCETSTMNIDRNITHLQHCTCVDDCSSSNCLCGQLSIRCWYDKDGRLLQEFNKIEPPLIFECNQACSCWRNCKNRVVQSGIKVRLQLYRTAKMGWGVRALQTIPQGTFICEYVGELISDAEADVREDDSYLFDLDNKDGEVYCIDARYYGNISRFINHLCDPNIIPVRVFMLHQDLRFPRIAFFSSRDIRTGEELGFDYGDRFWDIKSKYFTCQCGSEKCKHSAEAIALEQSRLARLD
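AlphaScreen detection with an anti-monomethyl H3K9 antibody quantified product after a 2 h room-temperature reaction containing 500 nM biotinylated H3K9 peptide, 20 µM SAM and 20 nM enzyme, which had been preincubated 15 min with compound.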
HP1b binding inh: inhibitors of HP1-beta chromodomain binding to methylated histone tails; actives 0.56% (n = 390,000); Potency, µM (doses to about 114 µM), for inactives: top-dose activity change, negative = inhibition, actives largely listed as inhibitors; P83916; AlphaScreen HP1-beta / biotin-H3K9me3 peptide binding; AID 540317; also: nearly all actives have a fitted effect of over 70% in size
Target sequence (P83916 whole entry, looked up): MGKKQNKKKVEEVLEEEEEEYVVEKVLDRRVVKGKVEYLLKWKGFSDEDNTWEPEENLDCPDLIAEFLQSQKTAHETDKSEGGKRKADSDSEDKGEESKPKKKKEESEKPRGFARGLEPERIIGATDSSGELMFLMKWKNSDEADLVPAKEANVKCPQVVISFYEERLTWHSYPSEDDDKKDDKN
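AlphaScreen: HP1-beta (50 nM) preformed 30 min with biotin-H3(1-18)K9me3 peptide (50 nM) in PBS pH 7.4, 0.01% Tween-20. Compound added for 30 min at RT, then streptavidin donor/nickel chelate acceptor beads (10 ug/mL) for 30 min.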
An asterisk follows results filed as active; ! = not active in a repeat; [ ] = dose if it differs, or a comment. Hits are enriched below; roughly 12% of the tested compounds scored in any of these assays. Calls follow the shape of the dose curve; as a rule, active = well fitted curve in the direction sought with a large enough effect; inconclusive = small, poorly fitted or top-dose-only effect, or another doubt; inactive = no such curve, though single readings can be large; an effect the other way counts as inactive or inconclusive. Potency is read from the fitted curve at half-maximal effect.

Screening COC(=O)CSc1nc2sc3c(c2c(=O)n1C1CCCCC1)CCN(C)C3 returned Sfp PPTase inh 56µM*, BAZ2B inh -30% and G9a inh 45µM*.
[O]=[Cr](=[O])([OH])[O][Cr](=[O])(=[O])[OH] was read as Sfp PPTase inh 4% and G9a inh 1%[59 µM].
`Oc1ccc2c3c1O[C@H]1c4c(c5ccccc5n4Cc4ccccc4)C[C@@]4(O)C(C2)N(CC2CC2)CC[C@]314` gave Sfp PPTase inh -17% and G9a inh -40%[59 µM].
`CC1CC(Cl)CCC1C(=O)OC(C)(C)C` (stereo not drawn) gave Sfp PPTase inh 11%.
`CCOc1ccc(CN(CCc2ccc3c(c2)OCO3)Cc2ccc(CC)cc2)cc1` gave JMJD2A Tudor inh 22µM*, BAZ2B inh 71µM*, G9a inh inconclusive and HP1b binding inh -21%.
For N#CC(C#N)=Cc1cccnc1 the results were JMJD2A Tudor inh -4%[57.1 µM], Sfp PPTase inh -25%, BAZ2B inh -1% and HP1b binding inh -24%.
`O=C1NC(=S)N(c2ccccc2)C(=O)C1C(c1ccncc1)C1C(=O)NC(=S)N(c2ccccc2)C1=O` (stereo not drawn) gave JMJD2A Tudor inh -25%, Sfp PPTase inh inconclusive, BAZ2B inh -28%, G9a inh 45µM* and HP1b binding inh 29%.
Screening CC(=O)N1CCN(c2ccc(OCC3CO[C@@](Cn4ccnc4)(c4ccc(Cl)cc4Cl)O3)cc2)CC1 (stereo partly drawn) returned Sfp PPTase inh -49% and G9a inh inconclusive.
S=c1[nH]nc(-c2ccco2)n1-c1cccc2ccccc12 was read as JMJD2A Tudor inh 40µM*, Sfp PPTase inh -15%, BAZ2B inh -6%, G9a inh inconclusive and HP1b binding inh 13%.
`COc1ccc(CN2CCN(c3ncnc4sc5c(c34)CCCC5)CC2)cc1F` gave JMJD2A Tudor inh -30%, BAZ2B inh -29%, G9a inh inconclusive and HP1b binding inh 5%.
Screening COc1ccc(Cn2c(O)c(C=NCCN3CCOCC3)c(=O)[nH]c2=O)cc1 returned JMJD2A Tudor inh -5%, Sfp PPTase inh 1%, BAZ2B inh -4%, G9a inh 40µM* and HP1b binding inh 41%.
Cn1c(O)c(/C=N/c2ncccn2)c(=O)n(C)c1=O was read as JMJD2A Tudor inh -11%, Sfp PPTase inh 3%, BAZ2B inh -7%, G9a inh -37%[59 µM] and HP1b binding inh 45%.
For CN1CCN(c2ccc([N+](=O)[O-])c(NCc3ccco3)c2)CC1 the results were JMJD2A Tudor inh inconclusive, Sfp PPTase inh 7%, BAZ2B inh inconclusive, G9a inh inconclusive and HP1b binding inh -18%.
For COc1ccc(OC)c(N2C(=O)NC(=O)C3(Cc4cc(C)ccc4N(C)C3)C2=O)c1 (stereo not drawn) the results were JMJD2A Tudor inh -29%, Sfp PPTase inh -20%, BAZ2B inh -3%, G9a inh 8.9µM* and HP1b binding inh 11%.
`O=C(CF)NC(Nc1cccc2cccnc12)C(Cl)(Cl)Cl` (stereo not drawn) gave JMJD2A Tudor inh -2%, Sfp PPTase inh 18%, BAZ2B inh -1%, G9a inh -47% and HP1b binding inh 17%.
Screening Cn1c(O)c(C=NCCN2CCOCC2)c(=O)n(C)c1=S returned JMJD2A Tudor inh -6%, Sfp PPTase inh -5%, BAZ2B inh inconclusive, G9a inh 32µM* and HP1b binding inh 5%.
Screening Cc1c(C(=O)NCCC2=CCCCC2)oc2ccc(S(=O)(=O)N3CCC4(CC3)OCCO4)cc12 returned JMJD2A Tudor inh -20%, Sfp PPTase inh 1%, BAZ2B inh 3%, G9a inh 50µM* and HP1b binding inh 22%.
CCN(CC)P(c1n(C)cc[n+]1C)N(CC)CC was read as JMJD2A Tudor inh 22µM*, Sfp PPTase inh -7%, BAZ2B inh -18%, G9a inh inconclusive and HP1b binding inh inconclusive.
C=CCSC1=N/C(=C\c2cc(OC)c3c(c2)OCO3)C(=O)S1 was read as JMJD2A Tudor inh inconclusive, Sfp PPTase inh 18µM*, G9a inh 17%[59 µM] and HP1b binding inh 38%.
`CNC(=O)Oc1ccccc1OC(C)C` gave JMJD2A Tudor inh -10%, Sfp PPTase inh 12% and HP1b binding inh 52%.
COc1cc(CN2CCN(C(=O)Cc3ccccc3)CC2)cc(OC)c1OC was read as JMJD2A Tudor inh 7.1µM*, Sfp PPTase inh -11%, BAZ2B inh inconclusive, G9a inh 25µM* and HP1b binding inh inconclusive.
Cn1cc(/C=C(\C(=O)O)C(C(=O)O)=C2CCCCC2)c2ccccc21 was read as JMJD2A Tudor inh inconclusive, Sfp PPTase inh 2%, BAZ2B inh inconclusive, G9a inh 32µM* and HP1b binding inh -20%.
`COc1ccc(N2C(=O)NC(=O)/C(=C/c3ccc(N4CCOCC4)cc3)C2=O)cc1` gave Sfp PPTase inh 50µM*, BAZ2B inh -6% and G9a inh 50µM*.
`O=c1c2ccccc2nc(-c2cccs2)n1-c1ccccc1` gave JMJD2A Tudor inh 9%, Sfp PPTase inh 8%, BAZ2B inh -23%, G9a inh 18% and HP1b binding inh 20%.
Screening Cc1cc(-c2cc(C)c(N)c(C)c2)cc(C)c1N returned JMJD2A Tudor inh 50µM* and HP1b binding inh inconclusive.
For CCOc1ccc(CN(CCc2ccc3c(c2)OCO3)Cc2cccc(C)c2)cc1 the results were JMJD2A Tudor inh 22µM*, BAZ2B inh inconclusive, G9a inh 0.89µM* and HP1b binding inh inconclusive.
CCC(CC)NCc1c[nH]c2ccccc12 was read as JMJD2A Tudor inh 22µM*, Sfp PPTase inh -8%, BAZ2B inh 79µM*, G9a inh 14µM* and HP1b binding inh -30%.
CC(N)C(O)c1ccc(O)c(O)c1 (stereo not drawn) was read as Sfp PPTase inh -23% and G9a inh inconclusive.
CN1C(=O)C(=Cc2ccccc2OCCOc2ccc([N+](=O)[O-])cc2)C(=O)N(C)C1=O was read as JMJD2A Tudor inh inconclusive, Sfp PPTase inh 71µM*, BAZ2B inh 50µM*, G9a inh 10µM* and HP1b binding inh 19%.
Screening COc1ccccc1CCNC1CCC(C)CC1 (stereo not drawn) returned JMJD2A Tudor inh -3%, Sfp PPTase inh 15%, BAZ2B inh 4%, G9a inh inconclusive and HP1b binding inh 40%.
